Compound activity from PubChem BioAssay.
Rows were chosen to be rich in hits. Some 7.8% of all compounds tested hit in one or more screens of this group.
HCV inh: HCV inhibition | Huh7.5.1 HCVcc-Cre infection, luciferase reporter, 44 h | AID 651820 | Potency, µM (series often up to 41.8 µM), for inactives: at the top dose activity change, negative = inhibition, usual class: inhibitors | 3.4% of 340,000 active; active = well fitted inhibition curve with a large enough effect; inconclusive = small, poorly fitted or top-dose-only effect, or another doubt; inactive = no such curve, though single readings can be large or run the other way; note: potency is the fitted concentration of half-maximal effect
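Whole-lifecycle infectious HCVcc-Cre system; cells 1,000/well, compound then virus (~0.5 moi) added 4 h after plating, 44 h culture. Luciferase read 15 sec following 15 min substrate incubation, room temp.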
MARV entry inh: inhibitors of Marburg virus binding or cell entry; Potency, µM (top dose mostly 37.8 µM), for inactives: at the top dose activity change, negative = inhibition, usual class: inhibitors; Marburg virus pseudotyped entry inhibition, cell reporter; 1.8% of 300,000 active; calls by dose curve; tested in HEK293 cells; note: potency is the fitted concentration of half-maximal effect
VACV mCherry inh: vaccinia inhibition (mCherry reporter) | 0.63% of 310,000 active | Potency, µM (series often up to 36.5 µM), for inactives: at the top dose activity change, negative = inhibition, hits mostly inhibitors | Vaccinia virus mCherry reporter infection, fluorescence; calls by dose curve; tested in A549 cells; note: potency is the fitted concentration of half-maximal effect; nearly all actives have a fitted effect of over 35% in size
Lassa entry inh: Lassa virus entry inhibition; Lassa virus pseudotype entry inhibition, cell reporter; Potency, µM (doses to about 37.9 µM), for inactives: at the top dose activity change, negative = inhibition, most hits filed as inhibitors; 1.2% of 300,000 active; calls by dose curve; tested in HEK293 cells; note: potency is the fitted concentration of half-maximal effect; nearly all actives have a fitted effect of over 50% in size
Vaccinia Venus: vaccinia inhibition (Venus reporter); Vaccinia virus Venus reporter expression, fluorescence; Potency, µM (top dose mostly 36.5 µM), for the others: at the top dose activity change, negative = inhibition, usual class: inhibitors; 0.46% of 330,000 active; calls by dose curve; tested in A549 cells; note: potency is the fitted concentration of half-maximal effect; nearly all actives have a fitted effect of over 30% in size
HCMV antiviral: inhibitors of human cytomegalovirus; HFF cells, HCMV-luciferase reporter, 72 h; active compounds read low; activity change, negative = inhibition, % at 57.5 µM; 4.5% of 410,000 active; in the data active = activity change below about -60%; inconclusive = no clear call, values can overlap the other calls; inactive = above about -39%
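Two compound doses tested in HFFs infected with HCMV-luciferase, MOI 1 PFU/cell, 72 h at 37C. Lysate luminescence read with OneGlo; data normalized against buffer-only and 10uM Salinomycin inhibitor controls.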
Active calls of the source: *; i = inactive; ? = inconclusive; / = no result given; ! = not active in a repeat; [ ] = another dose, or the depositor's remark. % is set by controls: 0 for no effect and ±100 for the full control effect.

SMILES	HCV inh	MARV entry inh	VACV mCherry inh	Lassa entry inh	Vaccinia Venus	HCMV antiviral
O=C(NN=C1C[C@@H](O)[C@H](O)[C@H]2[C@@H]3C(=O)N(C[C@@H]4CCCO4)C(=O)[C@@H]3CC[C@@H]12)OCc1ccccc1	/	-5%[14.2 µM]	/	?	/	/
Cc1nn2c(=O)cc(COC(=O)c3ccc(NC(=O)C4CCCCC4)cc3)nc2s1	/	/	-41%	4%[46.1 µM]	?	-65*
CC(=O)N1CCc2c(sc3c2c(=O)n(CCc2ccccc2)c(=O)n3Cc2ccccc2C)C1	/	?	-27%	/	-23%	-40
CN(C(=O)CSc1nc2c(c(=O)[nH]1)CCCC2)c1ccccc1	/	0%[46.1 µM]	-9%	11%[46.1 µM]	-2%	11
c1ccc(CN=C2NN=C(c3ccccc3)CS2)cc1	?	?	-16%	-21%	-13%	-30
CCN(CC)Cc1c(NC(=O)c2ccc(OC)cc2)sc2c1CCCC2	/	/	-8%	?	-9%	-90*
COc1ccc(NC(=O)C2Cc3c(-c4ccc5c(c4)OCO5)ccnc3O2)cc1OC (stereo not given)	/	/	-20%	/	?	-90*
O=C(CSc1nnc(NC(=O)C2CC2)s1)Nc1ccccc1C(F)(F)F	-13%	?	15%	-2%	2%	3
COC(=O)C1(C(=O)OC)CC=CCc2ccccc2[C@H]1C[N+](=O)[O-]	/	3%[14.2 µM]	/	/	/	/
CC(C)(C)c1ccc(C(=O)N2CCN(Cc3cc(=O)n4nc(-c5ccccc5F)sc4n3)CC2)cc1	/	/	-7%	-2%[46.1 µM]	0%	4
Cc1ccc(C)c(N2CCN(CCCNC(=O)c3cnn(-c4cccc(Cl)c4)c3C3CCN(C(=O)OC(C)(C)C)CC3)CC2)c1	/	/	?	13µM*	?	-4
CCCCCc1c(-c2ccc(Br)cc2)ncn1CCc1ccccc1OC	/	/	-4%	/	-23%	-104*
COC(=O)c1c(C)[nH]c(C(=O)/C=C/c2ccc(C)cc2)c1C	-25%	/	/	/	/	-90*
CCOc1ccccc1C(=O)Nc1cc(Cl)ccc1O	7.1µM*	-16%	?	11%	?	34
C(=Cc1cccnc1)c1ccncc1	-3%	-10%[46.1 µM]	i	-2%[46.1 µM]	-3%	-26
N#Cc1nc(-c2ccc(OCc3ccccc3)cc2)oc1N1CCC(C(N)=O)CC1	?	-4%	-23%	0%	?	-37
CN(C)Cc1c(O)ccc2[nH]cnc12	?	0%	/	8%	-14%	-95*
Cc1cccc(C)c1NC(=O)C1(C)CSCC(=O)N1C1CCN(Cc2ccccc2)CC1 (stereo not given)	/	/	-19%	/	-2%	-68*
C=CCN(c1ccccc1OC)S(=O)(=O)c1cccc(C(=O)OCC(=O)c2c[nH]c3ccccc23)c1	?	?	-16%	9.2µM*	-24%	-35
CN(C)CCCn1c(-c2nonc2N)nc2cnccc21	/	/	/	4%	/	/
CCn1c(=O)c2cc(C(=O)NCc3cc(OC)ccc3OC)sc2c2ccccc21	/	-23%[46.1 µM]	?	-27%[46.1 µM]	?	-19
Cc1ccc(C)c(N2CCN(C(=O)c3cnn(-c4ccccc4Cl)c3C3CCN(C(=O)OC(C)(C)C)CC3)CC2)c1	/	/	-27%	?	?	5
COc1ccc(C(=O)NNC(=S)NC(=O)c2cccnc2)cc1	3%	?	1%	-25%	-8%	-89*
Cc1ccc(/C=C2\CCC3=C2OC(N)=C(C#N)C3c2ccc(C)cc2)cc1 (stereo not given)	?	14%	i	-21%	4%	/
CCCCCOc1ccc(Cn2ccnc2)cc1[N+](=O)[O-]	11µM*	-14%	/	6%	/	?
SMILES	HCV inh	MARV entry inh	VACV mCherry inh	Lassa entry inh	Vaccinia Venus	HCMV antiviral
O=C(NC1CCCCCCC1)C1CCN(c2nc3ccccc3o2)CC1	?	?	/	?	/	-88*
Cc1ccc(-c2nnn(CC(=O)N(Cc3ccco3)C(C(=O)NC(C)(C)C)c3ccc(C)o3)n2)o1 (stereo not given)	11µM*	?	?	?	?	-24
COc1ccc(NC(=O)c2c(C)oc3ccc(O)c(CN4CCCCCC4)c23)cc1Cl	/	4.5µM*	?	?	-30%	-94*
C=CCN1CC[C@]23c4c5ccc(O)c4OC2C(=O)CC[C@]3(O)C1C5 (stereo not given in full)	/	/	-12%	/	-8%	/
Cc1ccc2c(c1)-c1ncc(C(=O)c3cc(Br)ccc3O)cc1CO2	/	-14%[46.1 µM]	-6%	-12%[46.1 µM]	-9%	-90*!
O=C(c1ccccc1Br)N(CCc1ccccc1)C(CCc1ccccc1)c1nc2ccccc2[nH]1 (stereo not given)	/	/	/	/	/	-6
CC(C)C(=O)N=c1sc2cc(F)cc(F)c2n1C	7%	/	-8%	/	-16%	?
COc1ccc(OCc2cccc(C(=O)Nc3cc(C)on3)c2)cc1	?	5.8µM*	/	?	/	113
COc1cc(OC)c(NC(=O)c2cc(C)nc3c2c(C)nn3-c2ccc(C)cc2)cc1Cl	/	/	0%	?	-6%	26
Cc1ccc(/C=N/NC(=O)c2n[nH]c3c2CCCC3)cc1	2%	?	-20%	?	?	-75*
COc1ccc2c(c1)CCc1cnc(-n3ncc(C(=O)N(C)CCc4ccccn4)c3C)nc1-2	/	/	-10%	/	-30%	/
O=C1N=C2CCCCC2=C1c1sc(N[S+](=O)([O-])C2CCCCC2)nc1O	/	16%[46.1 µM]	/	/	/	/
C#CCSc1nsc(SCC#C)c1C#N	11µM*	1%	-2%	-15%	0%	-17
Cc1c(Cl)cccc1-c1ccc(CNc2ccc3[nH]c(=O)[nH]c3c2)o1	/	-3%[46.1 µM]	-2%	9%[46.1 µM]	-16%	-23
CCC(CC)C(C(=O)NCc1ccccc1)N1CCN(c2cccc(C)c2C)CC1 (stereo not given)	/	/	i	/	?	16
COc1cc(N/N=C(\C)c2ccc(N)cc2)nc(-c2ccccc2)n1	11µM*	/	/	/	/	41
COc1ccc(OC)c2c(C)c(C)[nH]c12	10µM*	/	-15%	/	-12%	20
CC(=O)Nc1ccc(-c2nnc(SCC(=O)Nc3ccc4c(c3)oc3ccccc34)n2C)cc1	-17%	9%	/	?	/	86
O=C(Nc1ccc(Cl)cc1Cl)[C@@H]1CC=C[C@@H]2CCN(C3CCCCC3)C(=O)[C@@H]21	/	/	-1%	/	-7%	/
CC(=O)N1c2ccc(S(=O)(=O)NCCC(=O)NCCc3ccc(Cl)cc3)cc2CC1C (stereo not given)	?	/	11%[7.34 µM]	/	15%[7.34 µM]	-61*
CC(C)(C)N=Cc1cc(-c2ccccc2)sc1O	10µM*	?	-13%	0%	-21%	30
